# Measured values: PubChem BioAssay (NCATS)
# Several values for one entry are separate records, joined by “and”; a condition that tells them apart may be missing. Equal entries are not always repeated. Records with an inconclusive call do not appear. Activity calls are given as the source filed them. Unless noted, calls come from the whole dose curve; as a rule, active = well fitted curve in the direction sought with a large enough effect; inconclusive = small, poorly fitted or top-dose-only effect, or another doubt; inactive = no such curve, though single readings can be large; an effect the other way counts as inactive or inconclusive.
# What was measured:
# [1] = qHTS Assay for Lipid Storage Modulators (AID 1519; calls by dose curve); conditions: Drosophila S3 cells, BODIPY lipid droplet/cell ratio, laser cytometry, cells loaded with oleic acid
# Procedure, shortened: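 Cells seeded at 5,000 per well were treated with compounds over a concentration series and loaded with oleic acid (400 uM, as added). Lipid droplet fluorescence (488 nm excitation, 500-530 nm channel) was read by laser-scanning cytometry and normalized to 20 uM Triacsin C.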
# [2] = Cell Viability - LYMP1-002 - Assay at 24 hr (AID 993); note: % is set by controls: 0 for no effect and ±100 for the full control effect
# Procedure, shortened: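 Human lymphoblastoid LYMP1-002 cells, 2500/well in complete medium, were treated with compounds for 24 h at 37 C; intracellular ATP was read by CellTiter-Glo luminescence. AC50 values came from Hill-equation fits of qHTS concentration-response data.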
# [3] = Cell Viability - LYMP1-002 - Assay at 40 hr (AID 994);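 note: 0% = DMSO only and full inhibition = 92 µM tetraoctylammonium bromide; nearly all actives have a fitted effect of over 60% in size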
# Procedure, shortened: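 Human lymphoblastoid cells, 2500/well in complete medium, were preincubated 5 hr at 37 C, then exposed to compounds for 40 hr at 37 C. Intracellular ATP was read by CellTiter-Glo luminescence after 30 min at room temperature; AC50 from Hill-equation fits.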
# [4] = molecular target: alpha-glucosidase (Oryza sativa, rice) (UniProt Q653V4); assay: Counterscreen for Glucocerebrosidase Inhibitors: qHTS Assay for Rice alpha-Glucosidase at pH 5.0 (AID 997);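 note: 0% = full activity with enzyme and -100% = basal without enzyme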
# Procedure, shortened: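 Rice alpha-glucosidase (4 nM final) with 400 uM 4-methylumbelliferyl-alpha-D-glucopyranoside in citrate buffer pH 5.0, 20 min at room temperature, stopped at pH 10; fluorescence 365/440 nm, compounds 0.7 nM–77 uM, AC50 from Hill fits.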
# [5] = Validation of Assay for Modulators of Lamin A Splicing (AID 1459; active = well fitted curve in the direction sought with a large enough effect in the signal ratio; the % refers to the signal ratio;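 note: cells exposed to compound for two days before reading; 0% is about no effect; ratio rise marks activators and ratio drop marks inhibitors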)
# Procedure, shortened: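 Splicing correction is reported by an EGFP-containing lamin A minigene in stably transfected S3 HeLa cells, while DsRed2 controls for viability and nonspecific signal. Cells are exposed to compounds for 48 hrs before the GFP over RFP ratio is taken.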
# [6] = molecular target: DNA repair nuclease/redox regulator APEX1 (Homo sapiens) (UniProt P27695); assay: qHTS Validation Assay for Inhibitors of the Human Apurinic/apyrimidinic Endonuclease 1 (APE1) (AID 1705;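 note: TAMRA fluorescence gain over two minutes as APE1 cuts a quenched THF abasic duplex; % is set by controls: 0 for no effect and ±100 for the full control effect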)
# Procedure, shortened: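 Endonuclease activity of human APE1 is followed as dequenching when the enzyme incises a tetrahydrofuran abasic site in a short duplex labelled 5'-TAMRA/3'-BHQ-2 (50 nM final), after 15 min enzyme–compound preincubation at room temperature.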
# [7] = Counterscreen for APE1 Inhibitors: Fluorescent Dye Displacement Validation Assay (AID 1707);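 note: plate controls were ThO with dsDNA and no compound for no effect and ThO without dsDNA for full effect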
# Procedure, shortened: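 Compounds are scored by their ability to displace Thiazole Orange (250 nM) from a 50 nM TAMRA-tagged duplex bearing a tetrahydrofuran abasic site. Buffer is 50 mM Tris-HCl pH7.5, 50mM NaCl, 2 mM MgCl2, 0.01% Tween-20.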
# [8] = molecular target: Endonuclease 4 (Escherichia coli (strain K12)) (UniProt P0A6C1); assay: Counterscreen for APE1 Inhibitors: qHTS Validation Assay for Inhibitors of Endonuclease IV (AID 1708); note: % is set by controls: 0 for no effect and ±100 for the full control effect
# Procedure, shortened: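 2 nM enzyme was preincubated with compounds for 15 min at room temperature in 50 mM Tris-HCl pH 7.5, 50 mM NaCl, 2 mM MgCl2, 1 mM DTT, 0.01% Tween-20. 50 nM THF-abasic TAMRA/BHQ-2 duplex substrate started the reaction.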
# [9] = qHTS for differential inhibitors of proliferation of Plasmodium falciparum line 7G8 (AID 1815);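 note: parasite growth measured after three days of incubation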; note: potency is the fitted concentration of half-maximal effect;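 for activity change, negative = inhibition: plate controls were vehicle wells for no effect and reference inhibitor wells for full effect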
# [10] = qHTS for differential inhibitors of proliferation of Plasmodium falciparum line GB4 (AID 1816); conditions: Potency: Plasmodium falciparum GB4 proliferation inhibition;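 note: potency is the fitted concentration of half-maximal effect; parasite growth measured after 72 h incubation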
# [11] = qHTS for differential inhibitors of proliferation of Plasmodium falciparum line W2 (AID 1883); conditions: Potency: Plasmodium falciparum W2 proliferation inhibition;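 note: potency is the fitted concentration of half-maximal effect; parasites grown with compound for 72 h before lysis and staining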
# [12] = qHTS for differential inhibitors of proliferation of Plasmodium falciparum line HB3 (AID 1886); conditions: Potency: Plasmodium falciparum HB3 proliferation inhibition;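 note: parasites grown with compound for 72 h before SYBR Green readout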; note: potency is the fitted concentration of half-maximal effect;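 for activity change, negative = inhibition: plate controls were vehicle for no effect and reference inhibitor for full effect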
# [13] = molecular target: Ferritin light chain (Equus caballus) (UniProt P02791); assay: qHTS Validation Assay for Identification of Novel General Anesthetics (AID 2323); note: % is set by controls: 0 for no effect and ±100 for the full control effect
# Procedure, shortened: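 Apoferritin from horse spleen (10 uM) was mixed with 1-aminoanthracene at 50% saturation in PBS, then compounds were added. After 10 min at room temperature, fluorescence was read (ex 380 nm, em 535 nm) and normalized to free-probe and complex controls.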
# [14] = molecular target: ATP-dependent DNA helicase Q1 (Homo sapiens) (UniProt P46063); assay: qHTS Validation Assay for Inhibitors of RecQ-Like Dna Helicase 1 (RECQ1) (AID 2353);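 note: plate controls were DMSO vehicle for no effect and enzyme-free control for full effect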
# Procedure, shortened: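 50 nM RECQ1T1 preincubated 15 min with compound in Tris pH 8.0 buffer with MgCl2, DTT, Tween-20 and 2.5 ug/ml poly(dI-dC); started with 200 nM TAMRA/BHQ-2 forked duplex and 2 mM ATP. Unwinding read as fluorescence (525/598 nm), two reads 2 h apart.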
# [15] = qHTS for differential inhibitors of proliferation of Plasmodium falciparum line D10 (AID 1877);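 note: parasites grown with compound for 72 h before DNA staining; plate controls were vehicle wells for no effect and reference inhibitor wells for full effect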
# [16] = qHTS for differential inhibitors of proliferation of Plasmodium falciparum line Dd2 (AID 1882); conditions: Potency: Plasmodium falciparum Dd2 proliferation inhibition; note: nearly all actives have a fitted effect of over 65% in size; note: potency is the fitted concentration of half-maximal effect;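 for activity change, negative = inhibition: compound exposure of 72 h on infected erythrocytes; plate controls were DMSO vehicle for no effect and 0.29 µM artemisinin for full effect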
# Procedure, shortened: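 SYBR Green I DNA fluorescence read-out, ex 485/em 535 nm. Signals were normalized to 0.29 uM artemisinin and DMSO wells, then corrected using vehicle-only plates flanking each stack. Parasite growth ran 72 h in erythrocytes before lysis.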
# [17] = molecular target: RecQ-like DNA helicase BLM (Homo sapiens) (UniProt P54132); assay: qHTS Validation Assay for Inhibitors of Bloom's syndrome helicase (BLM) (AID 2364);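 note: plate controls were DMSO vehicle for no effect and enzyme-free control for full effect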
# Procedure, shortened: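 BLM 50 nM in 25 mM Tris-HCl pH 8.0, 5 mM NaCl, 2 mM MgCl2, 1 mM DTT, 0.01% Tween-20, 2.5 ug/ml poly(dI-dC); 15 min cpd preinc, RT. Start: 200 nM forked DNA + 2 mM ATP (final). TAMRA read, 2 reads 2 h apart.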
# [18] = measured here: cell count channel max response
# [19] = measured here: lipid channel max response
# Chain of Ferritin light chain (Equus caballus) (P02791 2-175 limits assumed): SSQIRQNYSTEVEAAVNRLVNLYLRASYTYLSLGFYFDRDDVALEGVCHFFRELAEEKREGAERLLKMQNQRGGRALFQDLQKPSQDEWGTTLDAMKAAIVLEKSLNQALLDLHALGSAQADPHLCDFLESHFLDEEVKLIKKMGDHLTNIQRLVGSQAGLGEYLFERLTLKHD
# Chain of ATP-dependent DNA helicase Q1 (Homo sapiens) (P46063 whole entry, looked up): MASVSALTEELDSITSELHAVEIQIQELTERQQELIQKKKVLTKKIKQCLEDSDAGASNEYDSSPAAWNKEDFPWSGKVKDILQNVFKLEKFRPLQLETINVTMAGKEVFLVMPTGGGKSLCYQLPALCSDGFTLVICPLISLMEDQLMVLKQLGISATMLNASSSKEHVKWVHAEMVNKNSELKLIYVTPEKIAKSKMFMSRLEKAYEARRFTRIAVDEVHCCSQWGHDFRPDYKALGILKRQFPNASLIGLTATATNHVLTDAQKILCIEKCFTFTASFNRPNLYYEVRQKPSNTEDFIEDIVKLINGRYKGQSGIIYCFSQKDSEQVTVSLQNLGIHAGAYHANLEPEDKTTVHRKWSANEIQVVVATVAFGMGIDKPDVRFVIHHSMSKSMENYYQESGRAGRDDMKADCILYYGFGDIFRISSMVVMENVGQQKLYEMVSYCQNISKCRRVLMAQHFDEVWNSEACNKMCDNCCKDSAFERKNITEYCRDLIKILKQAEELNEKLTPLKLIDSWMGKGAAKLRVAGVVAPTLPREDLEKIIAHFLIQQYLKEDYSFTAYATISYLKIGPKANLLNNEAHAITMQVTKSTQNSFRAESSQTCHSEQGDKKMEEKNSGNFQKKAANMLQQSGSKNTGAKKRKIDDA
# Chain of DNA repair nuclease/redox regulator APEX1 (Homo sapiens) (P27695 whole entry, looked up): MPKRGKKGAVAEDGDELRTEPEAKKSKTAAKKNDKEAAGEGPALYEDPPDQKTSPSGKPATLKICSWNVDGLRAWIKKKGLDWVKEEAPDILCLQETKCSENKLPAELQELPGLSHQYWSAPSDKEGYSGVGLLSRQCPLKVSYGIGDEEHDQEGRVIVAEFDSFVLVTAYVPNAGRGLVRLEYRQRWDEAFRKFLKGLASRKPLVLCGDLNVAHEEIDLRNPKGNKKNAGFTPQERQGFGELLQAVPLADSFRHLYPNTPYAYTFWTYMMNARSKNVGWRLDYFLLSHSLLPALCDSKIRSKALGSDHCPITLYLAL
# Chain of RecQ-like DNA helicase BLM (Homo sapiens) (P54132 whole entry, looked up): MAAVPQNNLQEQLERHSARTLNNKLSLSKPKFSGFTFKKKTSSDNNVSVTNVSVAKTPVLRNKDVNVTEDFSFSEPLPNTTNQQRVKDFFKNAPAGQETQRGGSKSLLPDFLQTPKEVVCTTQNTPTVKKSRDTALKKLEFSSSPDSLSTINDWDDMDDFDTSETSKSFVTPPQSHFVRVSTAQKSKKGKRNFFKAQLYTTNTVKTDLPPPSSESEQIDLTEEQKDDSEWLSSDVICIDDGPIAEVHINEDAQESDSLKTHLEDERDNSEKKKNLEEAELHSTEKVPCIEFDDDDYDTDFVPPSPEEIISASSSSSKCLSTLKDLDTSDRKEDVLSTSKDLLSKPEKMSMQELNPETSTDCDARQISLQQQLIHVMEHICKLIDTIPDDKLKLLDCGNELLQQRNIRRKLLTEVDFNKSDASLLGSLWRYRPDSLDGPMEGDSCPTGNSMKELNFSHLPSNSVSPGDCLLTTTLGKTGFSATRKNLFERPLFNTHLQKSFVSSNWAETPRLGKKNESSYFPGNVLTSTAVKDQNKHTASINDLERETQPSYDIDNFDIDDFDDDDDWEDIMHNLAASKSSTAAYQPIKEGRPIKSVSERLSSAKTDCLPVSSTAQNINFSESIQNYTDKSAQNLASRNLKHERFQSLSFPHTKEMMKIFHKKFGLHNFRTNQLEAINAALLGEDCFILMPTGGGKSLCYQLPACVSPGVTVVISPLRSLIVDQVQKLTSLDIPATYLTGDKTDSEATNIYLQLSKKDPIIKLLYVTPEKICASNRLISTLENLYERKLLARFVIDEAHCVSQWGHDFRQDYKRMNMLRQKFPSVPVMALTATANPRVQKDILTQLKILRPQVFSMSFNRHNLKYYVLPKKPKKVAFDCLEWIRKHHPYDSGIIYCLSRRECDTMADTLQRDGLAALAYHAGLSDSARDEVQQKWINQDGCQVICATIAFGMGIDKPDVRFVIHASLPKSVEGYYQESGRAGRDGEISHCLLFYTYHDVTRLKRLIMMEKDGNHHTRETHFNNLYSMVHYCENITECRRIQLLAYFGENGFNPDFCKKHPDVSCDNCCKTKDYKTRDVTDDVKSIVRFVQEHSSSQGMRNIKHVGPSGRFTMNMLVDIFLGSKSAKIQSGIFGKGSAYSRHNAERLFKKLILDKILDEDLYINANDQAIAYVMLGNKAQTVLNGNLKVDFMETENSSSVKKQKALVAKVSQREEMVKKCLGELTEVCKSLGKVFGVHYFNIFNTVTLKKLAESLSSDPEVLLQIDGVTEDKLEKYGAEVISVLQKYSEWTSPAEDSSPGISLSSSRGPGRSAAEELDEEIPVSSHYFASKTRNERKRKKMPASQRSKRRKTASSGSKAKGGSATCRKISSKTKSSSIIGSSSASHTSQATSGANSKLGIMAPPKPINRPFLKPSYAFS
compound,measurement,setting,value
CC(=O)N=c1sc(S(N)(=O)=O)nn1C,"activity change, negative = inhibition",[1]; at 25.7 µM (top of the series),-5.24% (inactive)
same,"activity change, negative = inhibition",[1]; at 57.5 µM (top of the series),-1.51% (inactive)
same,max response,[1]; [18],-10.9% and 5.08%
same,max response,[1]; [19],-12.6% and 4.84%
COc1cc(S(C)=O)ccc1-c1nc2ncccc2[nH]1 (stereo not given),"activity change, negative = inhibition",[1]; at 25.7 µM (top of the series),0.171% (inactive)
same,max response,[1]; [18],-21.2%
same,max response,[1]; [19],-18.4%
CC1CCCC(C)N1NC(=O)c1ccc(Cl)c(S(N)(=O)=O)c1 (stereo not given),"activity change, negative = inhibition",[1]; at 57.5 µM (top of the series),2.67% (inactive)
same,max response,[1]; [18],17.3%
same,max response,[1]; [19],23.6%
CC1CCC(NC(=O)N(CCCl)N=O)CC1 (stereo not given),"activity change, negative = inhibition",[1]; at 57.5 µM (top of the series),0.815% (inactive)
same,max response,[1]; [18],10.3%
same,max response,[1]; [19],12.2%
Nc1ccc(N=Nc2ccccc2)c(N)n1,Potency,[2],inactive
same,Potency,[3],inactive
same,"activity change, negative = inhibition",[1]; at 25.7 µM (top of the series),-0.0516% (inactive)
same,"activity change, negative = inhibition",[1]; at 57.5 µM (top of the series),17.8% (inactive)
same,max response,[1]; [18],-20.4% and -3.25%
same,max response,[1]; [19],-21.4% and 16.6%
N[C@H](CC(=O)O)C(=O)O,"activity change, negative = inhibition",[1]; at 57.5 µM (top of the series),-1.19% (inactive)
same,max response,[1]; [18],-13%
same,max response,[1]; [19],-12.9%
Cc1cc(C)c(NC(=O)C[C@H](CC(=O)O)c2cccc3ccccc23)c(C(=O)N2CCC3(CCCC3)CC2)c1,outcome,[4],inactive
same,outcome,[5],inactive
same,outcome,[6],inactive
same,outcome,[7],inactive
same,outcome,[8],inactive
same,Potency,[9],12.6 µM (active)
same,Potency,[10],11.2 µM (active)
same,Potency,[11],11.2 µM (active)
same,Potency,[12],14.1 µM (active)
same,outcome,[13],inactive
same,outcome,[14],inactive
C=CC(C)(O)CC/C=C(\C)CCC=C(C)C (stereo not given),"activity change, negative = inhibition",[1]; at 57.5 µM (top of the series),0.625% (inactive)
same,max response,[1]; [18],5.67%
same,max response,[1]; [19],8.64%
Oc1ccc(/C=C/c2cc(O)cc(O)c2)cc1,Potency,[2],inactive
same,"activity change, negative = inhibition",[1]; at 57.5 µM (top of the series),25.3% (inactive)
same,max response,[1]; [18],-23.2%
same,max response,[1]; [19],2.31%
same,outcome,[6],inactive
same,outcome,[7],inactive
same,outcome,[8],inactive
same,Potency,[9],inactive
same,outcome,[15],inactive
same,Potency,[16],inactive
same,Potency,[12],inactive
same,outcome,[13],inactive
same,outcome,[14],inactive
O=C(CCCCCCCCCCCCC1CCCC1)Nc1ccc(S(=O)(=O)c2ccc(NC(=O)CCCCCCCCCCCCC3CCCC3)cc2)cc1,"activity change, negative = inhibition",[1]; at 57.5 µM (top of the series),10% (inactive)
same,max response,[1]; [18],14.8%
same,max response,[1]; [19],25.4%
O=C1c2ccccc2C(=O)c2c1ccc(O)c2O,"activity change, negative = inhibition",[1]; at 57.5 µM (top of the series),15% (inactive)
same,max response,[1]; [18],2.35%
same,max response,[1]; [19],20.3%
Cc1cccc(C)c1NC(=O)C1CCCCN1C (stereo not given),"activity change, negative = inhibition",[1]; at 57.5 µM (top of the series),7.8% (inactive)
same,max response,[1]; [18],19%
same,max response,[1]; [19],29.6%
C[C@@](Cc1ccc(O)c(O)c1)(NN)C(=O)O,outcome,[4],inactive
same,"activity change, negative = inhibition",[1]; at 57.5 µM (top of the series),-0.657% (inactive)
same,max response,[1]; [18],-17.5%
same,max response,[1]; [19],-16%
same,outcome,[6],inactive
same,outcome,[7],inactive
same,outcome,[8],inactive
same,outcome,[15],inactive
same,Potency,[16],10 µM (active)
same,outcome,[13],inactive
same,outcome,[14],inactive
same,outcome,[17],inactive
